Test results taken from PubChem BioAssay (NCI).
Compounds without any hit were thinned out: in the full panel of roughly 79,000, 15% have a hit. Values without a mark were called inactive. Calls of active or inactive are those of the source. Cut-off read from the data, not from the text of the source: active = growth inhibition above about 70%; inactive = the rest.

What was measured:
[1] = NCI Yeast Anticancer Drug Screen. Data for the rad50 strain (AID 155);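 note: 0% = growth of vehicle-only cultures of the same strain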; conditions: S. cerevisiae rad50 strain growth inhibition; at 50.0 µM; hits give high values
Procedure, shortened: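 Cells are treated with compound, grown, and their growth is then scored against vehicle-only cultures of the same repair-deficient yeast strain.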

[2] = NCI Yeast Anticancer Drug Screen. Data for the mec2-1 strain (AID 157); conditions: S. cerevisiae mec2-1 strain, at 50.0 µM, hits give high values
Procedure, shortened: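 Compounds were applied to mec2-1 yeast cells. Their growth was then compared with that of vehicle-treated cultures to give growth inhibition.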

[3] = NCI Yeast Anticancer Drug Screen. Data for the sgs1 mgt1 strain (AID 161);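 note: 0% = growth of cultures given vehicle only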; conditions: S. cerevisiae sgs1 mgt1 strain, at 50.0 µM, hits give high values
Procedure, shortened: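 Growth of a repair-deficient yeast mutant was monitored after compound treatment and expressed as inhibition relative to vehicle-treated cultures.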

[4] = NCI Yeast Anticancer Drug Screen. Data for the cln2 rad14 strain (AID 165);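 note: 0% = growth equal to vehicle treated cultures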; conditions: S. cerevisiae cln2 rad14 strain, at 50.0 µM, hits give high values
Procedure, shortened: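 Strain: cln2 rad14 yeast, altered in cell cycle control and DNA damage repair. Read-out: growth inhibition vs vehicle.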

[5] = NCI Yeast Anticancer Drug Screen. Data for the bub3 strain (AID 167); conditions: S. cerevisiae bub3 mutant strain, at 50.0 µM, hits give high values
Procedure, shortened: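 Part of a panel of yeast mutants defective in DNA damage repair or cell cycle regulation. Each strain is grown with compound, and inhibition is calculated relative to solvent-treated cultures.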

[6] = NCI Yeast Anticancer Drug Screen. Data for the mlh1 rad18 strain (AID 175); conditions: S. cerevisiae mlh1 rad18 strain growth inhibition; at 50.0 µM; hits give high values
Procedure, shortened: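 A repair-deficient yeast strain is exposed to test compound, and growth is scored relative to vehicle-treated controls.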

Row | Structure (SMILES) | growth inhibition [1] | growth inhibition [2] | growth inhibition [3] | growth inhibition [4] | growth inhibition [5] | growth inhibition [6]
1 | C1=Nc2ccccc2/C1=C/c1c[nH]c2ccccc12 | 11.2% | -10.1% | 5.2% | 17.9% | 1.05% | –
2 | Cc1cc(-c2ccccc2N)nc2ccccc12 | 47.5% | 2.35% | 30.4% | 31.3% | 15.9% | –
3 | O=C1/C(=C/c2ccccc2)Oc2cc(O)ccc21 | 31.9% | -13.8% | 33% | 30.4% | 27.4% | –
4 | O=C(Nc1ccc(Cl)cc1)Nc1nnc(-c2ccccc2Br)o1 | 15.6% | 18.6% | 19.2% | -15.4% | -22.6% | –
5 | CC(CCc1nc2ccccc2[nH]1)c1nc2ccccc2[nH]1 (stereo not drawn) | -18.6% | 2.05% | -0.8% | 18.1% | 14.8% | –
6 | COC1=C(N)C(=O)c2ccc(-c3ccccn3)nc2C1=O | 89.7% (active) | 92.3% (active) | 86.8% (active) | 89.8% (active) | 81.8% (active) | –
7 | CCOC1OCCCC1C(OCC)C(C)C (stereo not drawn) | 39% | 14.7% | 19.4% | 9.35% | -0.7% | –
8 | CCN(CC)CC(OC(C)=O)c1ccc2ccc3ccc(O)cc3c2c1 (stereo not drawn) | 15.9% | 7.85% | -7.55% | -5.55% | -3.25% | –
9 | OC1(c2ccc(-c3ccccc3)cc2)c2ccccc2-c2ccccc2C1(O)c1ccc(-c2ccccc2)cc1 (stereo not drawn) | 6.45% | -5.95% | -2.2% | 2% | 6.3% | –
10 | Cc1cc(C)c(NC(=O)Nc2cccc(F)c2)c(C)c1 | 20.8% | 11% | 13.2% | 19.2% | 23.4% | –
11 | S=C(NCc1ccco1)Nc1ccccc1Cl | 5.5% | -4.1% | 16.2% | 4.5% | 4.4% | –
12 | N=C(N)c1ccc(N=Nc2ccc(N)cc2N)cc1 | 7.4% | -3.75% | -7.45% | 12.8% | -5.25% | –
13 | CC1(C)COC(c2ccc(C(C)(C)C)cc2C(O)(c2cc(C(C)(C)C)ccc2C2=NC(C)(C)CO2)c2cc(C(C)(C)C)ccc2C2=NC(C)(C)CO2)=N1 | -8.8% | -4.2% | 7% | -5.5% | 28.6% | –
14 | CC1=C(Br)C(=O)C(c2c(C)cc(C)cc2C)=C(Br)C1=O | 97.5% (active) | 98% (active) | 98.2% (active) | 92.8% (active) | 97.5% (active) | –
15 | COc1ccccc1Cn1nc(OC)c2cc([N+](=O)[O-])ccc21 | 27.6% | 30.6% | -6.1% | 2.05% | -17.9% | –
16 | N#Cc1cccc(-c2ccc(-c3ccccc3)o2)c1 | 31.6% | 27.4% | 27.1% | -7.25% | 60.9% | –
17 | C=CCN1COc2c(cc3c4c(cccc24)C(=O)O3)C1 | -0.25% | -4.25% | 10.1% | 8.35% | 6.35% | –
18 | Cc1nc2ccccc2c(=O)n1C(C)(C)CCl | 10.1% | 30.6% | 11.1% | -14.7% | 30.3% | –
19 | CC(=O)/C(=C\c1ccccc1F)C(=O)CCN(C)C | 7.95% | 6.55% | 8.05% | 12.2% | 13.6% | –
20 | CC(=O)N[C@H](CO)[C@H](O)c1ccc([N+](=O)[O-])cc1 | -12.2% | 10.1% | 9% | -47.6% | 16.1% | –
21 | O=C1C(O)=C(Br)C(=O)C(O)=C1Br | 6.2% | -12.2% | 10.1% | -12.1% | 15.4% | –
22 | COc1ccc(C(=O)N/N=C/c2ccccc2)cc1 | 8.3% | -10.8% | -7.7% | 6.85% | 2.6% | –
23 | C1CCN(c2nsc(N3CCCCC3)n2)CC1 | -13.7% | -5.15% | 2.95% | -52.1% | -14.6% | –
24 | Cc1ccc(NC(=S)Nc2ccccc2F)cc1 | -8% | -13.2% | -2.2% | -28.8% | 43.5% | –

Row | Structure (SMILES) | growth inhibition [1] | growth inhibition [2] | growth inhibition [3] | growth inhibition [4] | growth inhibition [5] | growth inhibition [6]
25 | CC[N+](C)(CC)CCOc1ccc(Cc2nc3c([nH]2)c(=O)n(C)c(=O)n3C)cc1 | 8.15% | 5.9% | 13.8% | -4.4% | -9.6% | –
26 | CCCC(C)C(=O)OC(C)CC(C)C (stereo not drawn) | 31% | 15.9% | 21.9% | -0.75% | 20.9% | –
27 | COc1ccc(C(=O)/C=C/c2cc(C(C)(C)C)c(O)c(C(C)(C)C)c2)cc1 | 17.4% | -1.2% | 14.6% | 25.4% | 7.8% | –
28 | C1CCSCCCCSCCCCSCCCCSC1 | 20.4% | 18% | 23.4% | 6.5% | 16.9% | –
29 | COc1ccc(C(C)=C(C#N)C#N)cc1 | 18.9% | 2.7% | -5.65% | 16.1% | 20.4% | –
30 | CCCCCNc1ncnc2c1cnn2C | 7.6% | 0.6% | -1.35% | -12.4% | 22.6% | –
31 | CCCCC/C=C/C(CC)(C(=O)OCC)C(=O)OCC | -5.95% | 20.9% | 13.6% | -60% | 40.9% | –
32 | Nc1nc(=S)c2ncn(C3OC(COC(=O)c4ccc([N+](=O)[O-])cc4)C(OC(=O)c4ccc([N+](=O)[O-])cc4)C3OC(=O)c3ccc([N+](=O)[O-])cc3)c2[nH]1 (stereo not drawn) | 3.35% | 3.35% | -2.65% | -1.7% | -5.65% | –
33 | CN(N)C(=O)NCCCl | -9.1% | -4.6% | 8.25% | 13.4% | -28% | –
34 | CO[C@@H]1O[C@H](C(=O)c2ccccc2)[C@H]2OC(C)(C)O[C@@H]12 | -5% | -10.7% | 28.3% | 8.7% | 19.1% | –
35 | CCN(CC)CCNC(=O)c1ccccc1NC(=O)C(=O)Nc1ccccc1C(=O)NCCN(CC)CC | -46.9% | -13.2% | -55.2% | -5.15% | -60.3% | –
36 | O=C(NCc1cccnc1)Nc1cccc2c(NC(=O)NCc3cccnc3)cccc12 | -17.1% | -6.3% | 5.8% | 14.5% | -0.05% | –
37 | Cc1ccccc1NC(=S)N1CCOCC1 | -4.55% | 14.4% | -10.8% | -68.6% | 14.2% | –
38 | O=C1CCCCc2ccccc21 | -39.1% | -57.4% | -7.95% | -7% | -25.1% | –
39 | C=CCNC(=O)c1ccc[n+](CC(=O)Nc2ccccc2)c1 | 1% | -9.75% | -1.1% | 9.8% | 2.3% | –
40 | CC(=O)OCC1OC(OC(C)=O)C(NC(=O)CNC(=O)OCc2ccccc2)C(OC(C)=O)C1OC(C)=O (stereo not drawn) | 21.8% | 2.8% | -16.9% | 7.8% | -4.75% | 4.35%
41 | CCOC(=O)C(NC(=O)Cc1ccccc1)C1NC(C(=O)O)CS1 (stereo not drawn) | 19.9% | 1.8% | 3.2% | -14.8% | -1.05% | -13.8%
42 | Cc1cc(N2CCCCC2)nc2ccccc12 | 4.95% | -4.4% | -18.6% | -3.9% | -1.85% | 9.25%
43 | Cc1ccc([N+](=O)[O-])cc1NC(=O)NCCO | 1.15% | 1.6% | -6.3% | -71% | 1% | -1.75%
44 | O=C1Nc2ccccc2C2=C3CCCCC3=NNC12 (stereo not drawn) | 97.7% (active) | 93.8% (active) | 97.7% (active) | 68.2% | 97.5% (active) | 86% (active)
45 | O=C1NC(=O)C(F)[CH]([Ge](=[O])[O][Ge](=[O])[CH]2NC(=O)NC(=O)C2F)N1 (stereo not drawn) | -7.45% | -8.85% | 0.2% | -7.35% | 0.7% | -17.9%
46 | CC(C)CCc1c(Cl)nc(Cl)nc1Cl | 32.2% | 38.6% | 33.6% | 10.1% | 43.9% | 16.9%
47 | CCC(=O)Nc1nnc(SCCCCCCCCCCSc2nnc(NC(=O)CC)s2)s1 | 20.6% | 4.95% | 17.7% | 19.3% | -2.5% | 21.5%
